Measured values as given in the supplement of paper PMC12632987.
In all, about 4,500 sequences were measured (“median log2 fold change of GCK-ALFA target abundance (FLAG IP / Myc IP barcode read proportion)”: median about 0.078, lowest 2% from about -0.6 on). Only a selection was taken, and the lowest values are over-represented in it overall.

B1: GBRAP_160_4221 (protein)
chain: SETIERIVKIFRENFEEAVELIEGESLEEQKVILDVAVGEVILEVSSDENVTDEMEEVVEKKAEEAAEELLKLKNASREEKLKLIEEKAKELKKELEKLA
B2: GBRAP_160_4219 (protein)
chain: METIERIVEIFRENFLEALELIEGESEEERKVILDVAVGEIILEVDSDENVTDEMEEVVDEKARELAEELLKLKNASEEEKRALIEEKAEELREELEKLA
B3: GBRAP_166_4915 (protein)
chain: SMEELLEEAKRRIEELVKKIPKTDREKQVELAIEIAEVLEELEKAGASEEELDELWRHLAEALKEAGLDVERLMAVVAAAAGLDEEEMERVDEIVEEVLA
B4: GBRAP_52_6254 (protein)
chain: MRARLRADAREIVALVAAGREEEARALARDIAENYNEEELRLFVDEMAALAREARPEELDTVWRAAELMAEELEAAGKPEILVDDLLARVAAAAVEVLAR
B5: GBRAP_52_6083 (protein)
chain: MEKEIEETANKIYEAIKAGDKEKALELIKEAIKKFSPEEIKEMLKLTAEKVASLGDEKHELFVDILTEAEDLMIEAGISEEEALLIVGDAEAALAKAVAA
B6: GBRAP_52_6084 (protein)
chain: MKEKIEKTAKEIYEAIKAGDKEKALELIKKAVEEFSKEEIKEMLELTAKRVASLGDDAHELFVDILDEAEDILIEAGISEDDALLIVGSAEAALAKAVAA
B7: GBRAP_52_6085 (protein)
chain: MEEEIEERAEEIYEAIKAGDKEKALALIKKAIKEFSAEEIKRMLELTAKRVASLGDDAHELFVDILGEAEDLLIEAGISEEEALAIVGAAEAALARAVAA
B8: GBRAP_160_4760 (protein)
chain: KEKLKKLKEEVEEIFKEHLEMLKEVKPEEAPTVVRGAMGEVIMEVMSSEAASDELEEKIGEIADEAEEEAEANKDAPVEFHIKILEEARKKILSLIEEEI
B9: GBRAP_125_2982 (protein)
chain: PTEQELEDLRRFARALGLDEEEAEEAAELARAHSLRGTVYAILAALGEEEAADLVEKLTEEEVARVLRRVAAYLEAHPDATPEEVVALFRELAEEELAKR
B10: GBRAP_139_3718 (protein)
chain: SAAEEKIEKAKEIVEKYKDDLEKLAKELAKLISEVDGETALEIVRAAAEELKDWSWEEWEEFIELLEKELKELGFDEDDVLAIKGEFEAVMAKHLMAKEA
B11: GBRAP_117_2578 (protein)
chain: MEEREEVKRRLRETVREAGKRLEESKSLSPEERRKVEEEVRERIAEAVREALEVLSREEVLDIVEEELLEFDAETYFKIMSFVEEAIEEIREEEEREREE
B12: GBRAP_11_2868 (protein)
chain: KKEKLEELAKLVKEAIEKLEKLLKEGVDNEELRKEIKKLLKEALKLAEKYASPAVAELLKIALEDLEKAEEDPENAKEYVERALAALRVAHGDLLLEIDE
B13: GBRAP_172_4999 (protein)
chain: GTTLLKLNLLGLSKEEAVETAVKAVKETIEKTGNNLVVAVIADDEETVEAVEKAIKKVAKEKGVKVEVVGEAYRSEEDERRVLAAAEAEKINLEYEEEEK
B14: GBRAP_11_2687 (protein)
chain: KKEKLEEGAKLAEELAKLIEELLKEGVDNEKLLKELEKKLKELEKLTKEYADKASQKLTEDIKETWEEMLKDPEKAEEYAKEMLAGARVLAGDYLLEIEE
B15: GBRAP_160_4409 (protein)
chain: SEELKKTAERILEAVKEELELLLELGEIDPEAAAGLLEGTILLEVFEDDSLTEEQEEKLEELAEELAEELRKRLEEEGKMTEEIKEELLKLAKEGLEKII
B16: GBRAP_160_4407 (protein)
chain: SEALKETAERILEAVKDELDLLLELGKIDPKAAAGLLEGTVLLEMFEDDSLTEEQEEKLEELAERLAERLEKLLKEEGEMTEEIRKELLEEAKRGLEEII
B17: GBRAP_160_4408 (protein)
chain: SEELEETAERILEAVEDELELLLELGEVDPEAAAGLLEGTILLEAFEDDSLTEEQEEEIEELAEELAERLERLLKEEGRMTEEIVEELLEEAEEGLEEII
B18: GBRAP_14_3807 (protein)
chain: MEEKKKAITDNTDELKEIVTEILKDAPQEVRDAVLAAIEDFRKTVIENNLNPDEIAELGDELVKKVEEITKDLPADVRARVLAAVRVHTGEIILEVEELE
B19: GBRAP_95_7033 (protein)
chain: EDDKLALESAIEVAVAAAELGDDDAAARALREALELLKKAGKVELDEELLKEAIDVIERVGVKKLPREDVLELLELLLEAAETEEVKELAEKAIERVKKR
B20: GBRAP_160_4426 (protein)
chain: SAKLEKAKKLITEIVEETAEMMEGESAEERIVLVRVAEGEILLELEELGLLTDEIEAVIDETFAAIAAHIAAHPDISQEELRALLKAAEEKIKKQLEKEA
B21: GBRAP_52_6047 (protein)
chain: SEEEIRRLAREAYEAMLAGDEERARALLREIFATKDEEKLEVFLETMVELAREARPEEHDAVARLVELAEEVGREAGIPEEFLDDFEARVFAAMYEAEQR
B22: GBRAP_11_2845 (protein)
chain: KKEKLKEIAEQADKVIALLDELIAAGTDDEELWKKLEEQLKKLQELVEKYLDESEKELAKLAKEELEEAKADPANAEQHLNNAKAFVSTLQGLVLLEIEE
B23: GBRAP_125_3027 (protein)
chain: SMEETAANLAKIARALGFSEGDVAELVANALAHGIKGAMIALALALGDEELADLLERLTEEEVARVVAEAAAEIEANPDLTPEEVKALLLELARRAVAES
B24: GBRAP_35_5514 (protein)
chain: STDDTIAEMLESYIEDLTLAVPELDPETLHTLTLGAAEMARELIEDNKNNKEIVKRIKESLERLLEALEARGLDDPLLREAAERVREVIEYAEEVLKEIE
B25: GBRAP_150_3890 (protein)
chain: SLEELLTIADTALDILELDIESGGKTIDQTLKVVQALVDEAKNFSPELQKLAEEALKKVEEAKKLKEEGGDQKEIDKLLKEAKKKLEELIKLLEKKIKEK
B26: GBRAP_83_6961 (protein)
chain: MIVVAASERPESIRSSIEAAIDLHKNEGKEVEIELFVTRENAPAALEGLKKAIDAGVEAEITLVTREEDREAAEALAAELKAYAAAKGRNTTVTVEVLPA
B27: GBRAP_184_5320 (protein)
chain: KVIHKVIEVETEEEAIEKLEEVKKEAKETGEKYLVVVEIKNATEKKIEAIAEKIKEMKEEGLPIEVIVELLDEVDEELTDFAVEKMEEAGAKVVISLKDE
B28: GBRAP_160_4153 (protein)
chain: SEEIEKLIKEINEIADEAIKMMEGETPEQAKTIARVALGEMLLLVEENEAVSEETEDKIGEVVDATEATLKANPNLTVEEVKALLNEARDKIVKILKEES
B29: GBRAP_160_4155 (protein)
chain: SEELKKLIKEIKELADEAIKMMEGETPEQAKTIARVTLGDILLLVEENPAVSEEAEDKIGAIADATEATLKANPDLTVEEVKALVKEARDKVVAILEEEA

Biological target: GABARAP, O95166
Experiment: median log2 fold change of GCK-ALFA target abundance (FLAG IP / Myc IP barcode read proportion) (log2 ratio); each designed protein is fused to an ALFA-tag nanobody in HEK293 cells to bring the named protein to FLAG-tagged glucokinase (GCK); Myc marks an untargeted standard; higher = target protein stabilised (more abundant)
Conditions: target protein: 3xFLAG-MCP-GCK-ALFA reporter; HEK293 landing pad (RPLP)
Experimental: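 LABEL-seq trans screen in HEK293 landing-pad cells. Each de novo designed 100-aa effector handle, binding the indicated effector (E3 ligase, DUB or autophagy protein), is fused to a constant NbALFA target handle and induced with 2 ug/mL doxycycline. A FLAG-MCP-GCK-ALFA target and a Myc-MCP standard reporter were transfected, and after 48 h circRNA barcodes were recovered by anti-FLAG and anti-Myc IP and sequenced. The value is the median across barcodes (at least 3 per design) of log2(FLAG/Myc read-proportion ratio), with the two transfection replicates pooled. Negative values mean degradation and positive values mean stabilisation of the target.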

GABARAP, O95166, sequence (O95166 whole entry, the tested form may be a part): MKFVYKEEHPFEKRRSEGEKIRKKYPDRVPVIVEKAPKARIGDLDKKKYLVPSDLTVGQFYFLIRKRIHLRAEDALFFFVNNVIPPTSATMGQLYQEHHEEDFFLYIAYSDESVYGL

Binder	median log2 fold change
B1	-0.86
B2	-0.349
B3	0.0994
B4	-0.285
B5	-0.22
B6	-0.732
B7	-0.146
B8	-0.185
B9	-0.551
B10	0.0839
B11	0.274
B12	0.0406
B13	0.15
B14	0.232
B15	-0.32
B16	-0.289
B17	-0.872
B18	0.206
B19	0.148
B20	-0.243
B21	0.204
B22	0.0872
B23	0.134
B24	-0.908
B25	0.232
B26	0.189
B27	0.193
B28	-0.642
B29	-0.546
